This is a sample that favours compounds with a hit; in the whole collection about 1.6% have one here.
KCNQ2 block: KCNQ2 (rat) channel inhibition | B-score at 10 µM | 1.1% of 310,000 active | CHO-K1 KCNQ2, FluxOR thallium flux, 20 min; active compounds read low | O88943;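 active = fluorescence ratio B-score at most minus 3 library SDs, with starting brightness B-score within 2 library SDs, cut at about -5.5 in these data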
Target sequence (O88943 whole entry, looked up): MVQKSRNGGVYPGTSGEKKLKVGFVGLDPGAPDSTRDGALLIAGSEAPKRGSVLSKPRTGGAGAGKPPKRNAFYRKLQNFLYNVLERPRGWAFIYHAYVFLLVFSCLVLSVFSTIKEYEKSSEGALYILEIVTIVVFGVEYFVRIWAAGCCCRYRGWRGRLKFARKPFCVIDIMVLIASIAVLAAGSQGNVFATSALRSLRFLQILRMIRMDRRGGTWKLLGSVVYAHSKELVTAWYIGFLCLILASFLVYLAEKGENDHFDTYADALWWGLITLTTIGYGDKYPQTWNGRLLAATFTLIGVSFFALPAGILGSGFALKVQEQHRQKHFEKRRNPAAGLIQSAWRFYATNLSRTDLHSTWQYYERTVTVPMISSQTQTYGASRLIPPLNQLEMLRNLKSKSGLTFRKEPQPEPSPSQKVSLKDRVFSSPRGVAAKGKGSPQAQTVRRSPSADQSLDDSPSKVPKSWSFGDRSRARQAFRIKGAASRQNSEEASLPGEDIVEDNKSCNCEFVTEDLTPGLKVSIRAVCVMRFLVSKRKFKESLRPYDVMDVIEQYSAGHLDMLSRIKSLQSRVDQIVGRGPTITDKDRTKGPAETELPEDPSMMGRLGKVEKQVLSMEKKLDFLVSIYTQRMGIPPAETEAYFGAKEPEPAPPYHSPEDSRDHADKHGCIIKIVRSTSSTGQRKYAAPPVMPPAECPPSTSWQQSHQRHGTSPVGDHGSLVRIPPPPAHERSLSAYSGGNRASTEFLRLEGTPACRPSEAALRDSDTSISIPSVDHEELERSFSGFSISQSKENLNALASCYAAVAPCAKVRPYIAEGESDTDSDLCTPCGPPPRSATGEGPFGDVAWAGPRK
KCNQ2 pot: potentiators of rat KCNQ2 potassium channel. B-score at 10 µM. CHO-K1 KCNQ2, FluxOR thallium flux fluorescence; active compounds read high. 0.54% of 310,000 active;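 active = fluorescence ratio B-score at least 3 SD of library B-scores, with initial fluorescence B-score within 3 of them, cut at about 5.3 in these data; same plate scores as AID 2156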;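 note: B-score of peak minus minimum over baseline fluorescence ratio after K+ and Tl+ stimulus; positive B-score means potentiation of KCNQ2 with more thallium influx and brighter signal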
Kir21 conf inh: confirmation of mouse Kir2.1 potassium channel inhibitors | AID 2032 | Tl flux remaining, % of negative control (active compounds read low), % at 10 µM | shares compounds with KCNQ2 pot | Kir2.1-expressing cells, FluxOR thallium flux fluorescence; active compounds read low | 41% of 2,300 active;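 active = Primary-screen hit whose thallium flux fell at least 3 control SD below untreated wells in both duplicates, with normal baseline fluorescence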
HEK293 Tl flux: parental HEK293 activity in Kir2.1 inhibitor counter-screen. FluxOR signal as % of negative control (100 = no effect), % at 10 µM. shares compounds with KCNQ2 pot. AID 2105. parental HEK293 cells, FluxOR thallium flux fluorescence; 0% = unstimulated blank wells. 19% of 2,300 active;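 active = dye signal at least 3 control SD above or below untreated wells in both duplicates, raw fluorescence within 3, either direction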;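 note: percent is based on the flux ratio of peak minus minimum fluorescence over baseline F0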
CHO-K1 ctr: parental CHO-K1 activity in KCNQ2 potentiator counter-screen | shares compounds with KCNQ2 pot | parental CHO-K1 cells, FluxOR thallium flux fluorescence; zero = vehicle mean+3SD, 100% = vehicle-minus-blank window | activity increase over 3SD of controls, % at 10 µM | 43% of 1,200 active | AID 2282;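 active = signal rise of at least 3 SD above the untreated control mean, in both duplicate wells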;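 note: counter screen of KCNQ2 potentiator hits so any rise reflects channel-independent effects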
KCNQ1 sel pot: tests whether KCNQ2 potentiators also act on human KCNQ1; shares compounds with KCNQ2 pot; CHO KCNQ1 stable, FluxOR thallium flux fluorescence; beyond 3SD, as % of vehicle-control signal; activation over 3SD threshold, % at 10 µM; 28% of 1,200 active; AID 2283;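 active = fluorescence ratio rise of at least 3 SD of vehicle wells above their mean, in both replicate wells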
KCNQ2 pot conf: rat KCNQ2 channel potentiator confirmation. shares compounds with KCNQ2 pot. 68% of 1,200 active. CHO-KCNQ2 cells, FluxOR thallium flux fluorescence. potentiation, less the hit threshold, % at 10 µM;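 active = fluorescence ratio rising 3 SD or more over the vehicle control mean in both replicates, plus primary screen hit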;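 note: peak minus minimum thallium fluorescence divided by baseline after K/Tl stimulus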
Kir2-1 sel: selectivity of KCNQ2 potentiators: effect on mouse Kir2.1; shares compounds with KCNQ2 pot; HEK293 Kir2.1, FluxOR thallium flux fluorescence; activity over 3SD threshold, % at 10 µM; 2% of 1,200 active;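 active = fluorescence ratio rise of at least 3 SD above the vehicle-control mean, seen in both replicates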
KCNQ2 W236L pot: rat KCNQ2 W236L mutant potentiation by KCNQ2 potentiators | CHO KCNQ2-W236L, automated patch clamp current | shares compounds with KCNQ2 pot | 10% of 940 active | AID 2558 | current increase over 3SD of negative controls (%), active compounds read high, % at 25 µM;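 active = current increase at least 3 SD of the untreated controls above them in both duplicate recordings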
Numbers stand for hits; – = inactive; · = no result given; ! = not confirmed by another sample.

SMILES | KCNQ2 block | KCNQ2 pot | Kir21 conf inh | HEK293 Tl flux | others
Cc1cc(OCc2cc(C(=O)N(C)C3CCOC3)no2)cc(C)c1Cl (configuration not stated) | – | – | · | ·
Cc1nn(-c2ccccc2)c(Cl)c1/C=C1\SC(=S)N(CCCCCC(=O)O)C1=O | – | – | · | ·
CNS(=O)(=O)c1ccc2ccccc2c1 | – | · | · | ·
CSc1ccc(S(=O)(=O)NC(C)c2ccccc2)cc1 (configuration not stated) | – | – | 42% | –
CCc1cc2c(SCC(=O)Nc3cc(C)on3)ncnc2s1 | – | · | · | ·
C/C(N)=C(/C#N)C(=O)COC(=O)C1CCC(C(C)(C)C)CC1 (configuration not stated) | – | – | 28.0% | – | CHO-K1 ctr=8.1;KCNQ1 sel pot=–;KCNQ2 pot conf=7.8;Kir2-1 sel=–;KCNQ2 W236L pot=–
COc1ccc(N2CCN(C(=O)CN(c3ccc(OC)cc3)S(=O)(=O)c3ccccc3)CC2)cc1 | – | · | · | ·
Cc1ccc(NC(=S)NC(=O)c2ccc(Br)o2)c(C)c1 | – | – | · | ·
C=CCNC(=O)CN1N=C(c2ccc(C)cc2)CCC1=O | – | · | · | ·
CCCC(C(=O)NCCC(C)C)N(Cc1ccccc1)C(=O)c1snc(C(N)=O)c1N (configuration not stated) | – | · | · | ·
CN(C)C(=O)c1ccccc1Sc1cc(Cl)ccc1Cl | – | · | 47.0% | –
COc1cc2[nH]c(Cl)c([N+](=O)[O-])c2cc1OC | – | – | · | ·
CCCn1nnnc1NCc1cccc(OC)c1 | – | · | · | ·
O=C(CN1CCN(Cc2ccccc2)CC1)Nc1ccc(Br)cc1 | – | – | · | ·
CCn1c(CSCc2ccc(F)cc2)nnc1SCC(=O)NCc1ccccc1 | – | · | · | ·
O=C(c1ccc(OC2CCN(CCCc3ccccc3)CC2)cc1)N1CCCC1 | – | – | 72.5% | –
COc1ccc(/C(O)=C2/C(=O)C(=O)N(CCCN(C)C)C2c2cccc(Cl)c2)cc1OC (configuration not stated) | – | – | · | ·
CN1CCCN(Cc2nc(-c3ccc(Cl)cc3)no2)CC1 | – | – | · | ·
CCN(CC)c1ccc(NC(=O)C2CC3CCC2C3)cc1 (configuration not stated) | – | 22.8 | – | – | CHO-K1 ctr=2.7;KCNQ1 sel pot=–;KCNQ2 pot conf=65.0;Kir2-1 sel=–;KCNQ2 W236L pot=–
CCOCCc1c(O)nc(SCC(=O)N2CCOCC2)[nH]c1=O | – | · | · | ·
CCS(=O)(=O)N1CCC(NC(=O)C(Cc2cc(OC)ccc2OC)NC(C)=O)CC1 (configuration not stated) | – | – | – | –
O=C(CC12CCC(CC1)C2)NCc1ccc2c(c1)OCO2 | – | 11 | – | – | CHO-K1 ctr=96;KCNQ1 sel pot=–;KCNQ2 pot conf=44;Kir2-1 sel=–;KCNQ2 W236L pot=–
O=[N+]([O-])c1ccc(N/N=C/c2ccccc2O)cc1 | – | 7.9 | – | 74% | CHO-K1 ctr=56;KCNQ1 sel pot=–;KCNQ2 pot conf=–;Kir2-1 sel=–
O=C(CNCc1ccccc1)Nc1ccccc1-c1ccccc1 | – | · | · | ·
CSCc1ccc(C(=O)N2CCCC(Nc3ccc(F)cc3)C2)o1 (configuration not stated) | – | · | 50% | –
SMILES | KCNQ2 block | KCNQ2 pot | Kir21 conf inh | HEK293 Tl flux | others
O=C(OCC(=O)N(C1CCCCC1)C1CCCCC1)c1ccc(O)cc1 | – | – | · | ·
COc1cc(CNC2CCCC2)cc(Cl)c1OCc1ccc(F)cc1 | – | · | · | ·
CCOc1ccccc1NC(=O)NC(C)c1ccc2c(c1)OCO2 (configuration not stated) | – | 5.8 | – | – | CHO-K1 ctr=4.2;KCNQ1 sel pot=73;KCNQ2 pot conf=25;Kir2-1 sel=–;KCNQ2 W236L pot=–
O=C(CC1CCC1)Nc1cccc2c([N+](=O)[O-])cccc12 | – | 9.58 | – | – | CHO-K1 ctr=–;KCNQ1 sel pot=56.0;KCNQ2 pot conf=34.7;Kir2-1 sel=–;KCNQ2 W236L pot=–
Cc1occc1C(=O)NC(C)c1ccc2c(c1)OCO2 (configuration not stated) | – | · | · | ·
O=C(Nc1ccc(F)cc1)C1CC2CCC1C2 (configuration not stated) | – | – | · | ·
CSc1ccc2c(c1)N(CCC1CCCCN1C)c1ccccc1S2 (configuration not stated) | -5.8 | – | 23% | –
O=C(CCCN1CCC(O)(c2ccc(Cl)cc2)CC1)c1ccc(F)cc1 | – | · | 34% | –
CC1CCc2c(sc3ncnc(SC(C)C(=O)NCC4CCCO4)c23)C1 (configuration not stated) | – | – | · | ·
CN(c1ccc(O)cc1)S(=O)(=O)c1ccc2ccccc2c1 | – | – | 50% | –
CN(C)c1ccc(NC(=O)CCCc2ccccc2)cc1 | – | 5.5 | – | – | CHO-K1 ctr=13;KCNQ1 sel pot=–;KCNQ2 pot conf=–;Kir2-1 sel=–;KCNQ2 W236L pot=–
Cn1c(NCc2ccc(Cl)cc2)nc2ccccc21 | – | · | 25% | –
Cn1nc(C(=O)NCCc2ccc(S(N)(=O)=O)cc2)c2ccccc2c1=O | – | · | · | ·
Cc1nnc(SC/C=C/c2ccccc2)n(N)c1=O | – | – | · | ·
O=C(COC(=O)c1ccccc1NCCO)NCCc1ccccc1 | – | – | · | ·
O=C(CCN1C(=O)c2ccccc2S1(=O)=O)NCc1ccccc1 | – | – | · | ·
CC(=O)Oc1cc2c3c(c1)/C(=C1/SC(=S)NC1=O)C(=O)N3C(C)(C)C=C2C | – | 6.8 | – | – | CHO-K1 ctr=–;KCNQ1 sel pot=12;KCNQ2 pot conf=–;Kir2-1 sel=–
Cc1occc1C(=O)NNC(=S)NC(=O)COc1ccc(Cl)cc1Cl | – | 9.5 | – | 149% | CHO-K1 ctr=–;KCNQ1 sel pot=93;KCNQ2 pot conf=6.5;Kir2-1 sel=–;KCNQ2 W236L pot=–
CC1CCCC(C)N1C(=O)COC(=O)Cc1ccc(F)cc1 (configuration not stated) | – | · | · | ·
CSCC[C@H](NC(=O)OC(C)(C)C)C(=O)N1CCC(C(=O)NCC(=O)Nc2ccc(C)cc2)CC1 | – | · | · | ·
COc1ccc(NC(=O)C2CC3CCC2C3)c(OC)c1 (configuration not stated) | – | 9.81 | – | – | CHO-K1 ctr=68.9;KCNQ1 sel pot=57.5;KCNQ2 pot conf=60.7;Kir2-1 sel=–;KCNQ2 W236L pot=–
COc1ccc(S(=O)(=O)N2CCCCCC2)cc1C(=O)N(C)Cc1ccc(C)cc1 | – | · | · | ·
Cc1ccc(NC(=O)c2ccc3ccccc3n2)cc1S(=O)(=O)N1CCOCC1 | – | – | · | ·
COc1cccc(NC(=S)N(Cc2ccccn2)Cc2ccccc2Cl)c1 | – | · | · | ·
CCOC(=O)N1CCC(NC(=O)c2ccccc2C(=O)O)CC1 | – | – | · | ·
SMILES | KCNQ2 block | KCNQ2 pot | Kir21 conf inh | HEK293 Tl flux | others
CCc1ccc(/C=C2/C(=O)N(c3ccccc3)C(=S)N2CC(=O)OC)s1 | – | · | · | ·
O=C(Cc1ccc(Cl)cc1)NCC(=O)N1CCCC1 | – | – | · | ·
Fc1ccc(NC(=S)NC23CN4CN(CN(C4)C2)C3)cc1 | – | · | · | ·
COc1ccc(/C=C/C(=O)Nc2ccccc2C(=O)N2CCCC2)cc1 | – | · | · | ·
Cc1ccc2nsnc2c1S(=O)(=O)N1CCOCC1 | – | – | · | ·
CCn1c2ccccc2c2cc(NC(=O)CNCC3CCCO3)ccc21 (configuration not stated) | – | – | 48% | –
Cc1ccc(NC(=O)Nc2c(C)[nH]c(=O)[nH]c2=O)cc1Cl | – | · | · | ·
Cc1ccc2c(c1)sc(-c1ccc(N(C)C)cc1)[n+]2C | – | · | · | ·
